Screening results from PubChem.
AI-2 QS mod: Vibrio harveyi AI-2 quorum sensing modulators, primary screen, JMH597 strain, luminescence/OD600 ratio | actives 0.4% (n = 300,000) | AID 2094, 2009 | Vibrio harveyi JMH597 AI-2 luminescence/OD600 ratio, 9 h; hits give low values; strain lacks LuxN and CqsS sensors; 0 = neutral-control median | activity change, % at 7.5 µM; in the data active = activity change below about -75%, passing the limit was not always enough; inconclusive = no clear call, values can overlap the other calls;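 also: luminescence divided by OD600 gain over 9 h not by final OD600 alone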
ALR H2O2 inh: inhibitors of human ALR sulfhydryl oxidase, primary screen, biochemical, H2O2 detection, HRP-luminol luminescence, single point | purified ALR, DTT oxidation | actives 3.8% (n = 290,000) | AID 485317, 2010 | inhibition, % (no concentration beside the values);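 active = mean replicate inhibition above about 79%, with every replicate also reaching it, limit read from the data; inconclusive = only one of the two criteria met; inactive = mean below limit and not every replicate reaching it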
Target sequence (P55789 whole entry, looked up): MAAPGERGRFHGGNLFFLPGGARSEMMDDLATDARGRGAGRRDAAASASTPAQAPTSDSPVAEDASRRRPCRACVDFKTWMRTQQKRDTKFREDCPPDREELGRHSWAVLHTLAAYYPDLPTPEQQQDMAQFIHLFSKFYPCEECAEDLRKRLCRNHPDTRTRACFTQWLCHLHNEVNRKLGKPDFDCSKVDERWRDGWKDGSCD
Mot1-301 SUMO: yeast Mot1-301 growth rescue at high temperature, primary screen, SUMOylation pathway inhibitor project, S. cerevisiae, ATP luminescence, 38.5C | AID 2716, 2010 | growth rescue, % at 18.8 µM | actives 1% (n = 320,000) | S. cerevisiae Mot1-301 growth rescue; percent above DMSO median, 100 means doubled;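 active = every valid replicate shows activation above 250% relative to neutral control wells; inactive = the rest, any valid replicate at or below 250%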;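 also: OY570 slx delta 5 strain wells were the positive control but not used for scaling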
HIF activator: HIF pathway transcriptional activators, primary screen, cell-based, U2OS HRE-luciferase, luminescence; activation, % at 7.5 µM (by protocol); AID 1910, 2009; actives 0.32% (n = 300,000); U2OS HRE-luciferase reporter; normalized: DMSO 0%, desferrioxamine 100%;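 active = mean activation of at least 10% of the iron chelator positive control signal, with at least half of replicates also reaching 10%; inconclusive = mean and replicate majority disagree about reaching 10%; inactive = mean and most replicates under 10%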
The depositor's hits bear a star. In the library only some 4.8% were active in any assay of this set; here they are far more common.

CC(=O)[C@H]1[C@H]([C@H](O)[C@H](O)CO)O[C@](O)(C(=O)O)C[C@@H]1O was read as ALR H2O2 inh 2.5 and Mot1-301 SUMO -1.2.
`CCOc1ccc(C(C)(C)C)cc1S(=O)(=O)n1nc(C)cc1C` gave AI-2 QS mod -13.8, ALR H2O2 inh -7.8, Mot1-301 SUMO 55.7 and HIF activator 0.4.
CCN(C(=O)CCCCC(=O)N(CC)c1ccccc1)c1ccccc1 was read as AI-2 QS mod -4.5, ALR H2O2 inh -5.4, Mot1-301 SUMO 215.2 and HIF activator 0.0.
Oc1ccc(CN2CCC(Cc3ccccc3)CC2)c2cccnc12 was read as AI-2 QS mod -50.5 and HIF activator 17.9*.
Cc1ccc([N+](=O)[O-])cc1S(=O)(=O)Nc1ccc(O)c(Sc2ncn[nH]2)c1 was read as AI-2 QS mod 28.4, ALR H2O2 inh 94.1*, Mot1-301 SUMO -4.1 and HIF activator -0.5.
Screening Cn1c(N)c(-c2ccccc2)c2ccc([N+](=O)[O-])cc2c1=O returned AI-2 QS mod 18.1, ALR H2O2 inh 49.0, Mot1-301 SUMO -28.8 and HIF activator -1.8.
`COc1cccc(C(C2=C(O)CC(C)(C)CC2=O)C2C(=O)CC(C)(C)CC2=O)c1` (stereo unspecified) gave AI-2 QS mod 13.0, ALR H2O2 inh 97.9*, Mot1-301 SUMO 69.5 and HIF activator 0.2.
Cc1ccc(NS(=O)(=O)c2cccc3nsnc23)cc1[N+](=O)[O-] was read as AI-2 QS mod 9.6, ALR H2O2 inh -9.3, Mot1-301 SUMO -25.5 and HIF activator 0.2.
Screening COc1ccc(CCNC(=O)COC(=O)c2cc(Cl)nc(Cl)c2)cc1 returned ALR H2O2 inh -12.5 and Mot1-301 SUMO 2.9.
CCCCN(CCCNC(=O)CN1C(=O)COc2ccc(S(=O)(=O)N3CCC(C)CC3)cc21)Cc1ccccc1 was read as ALR H2O2 inh -3.3, Mot1-301 SUMO 182.1 and HIF activator 0.5.
C/C(Cl)=C/Cn1c(NCCN(C)C)nc2c1c(=O)n(C)c(=O)n2C was read as AI-2 QS mod -4.9, ALR H2O2 inh 2.8, Mot1-301 SUMO -6.3 and HIF activator -4.1.
`COc1cc(/C=N/Nc2nc(=O)[nH]nc2C)ccc1O` gave AI-2 QS mod 19.8, ALR H2O2 inh 99.9*, Mot1-301 SUMO 125.5 and HIF activator 0.2.
For Cc1nc(N)sc1N=Nc1ccc(F)cc1 the results were AI-2 QS mod 29.0, ALR H2O2 inh 98.3*, Mot1-301 SUMO 63.1 and HIF activator 0.3.
For Cc1cc(=O)[nH]c2sc(C(=O)N3c4ccccc4CC3C)c(N)c12 (stereo unspecified) the results were ALR H2O2 inh 97.9* and Mot1-301 SUMO 47.8.
For CCC(=O)Nc1nnc(SCC(=O)Nc2cccc(Cl)c2)s1 the results were AI-2 QS mod -2.0, ALR H2O2 inh -1.0, Mot1-301 SUMO 20.4 and HIF activator -0.1.
Screening COc1cc(NC(=O)C2CCN(S(=O)(=O)c3ccc4c(c3)CC(C)N4C(C)=O)CC2)cc(OC)c1OC (stereo unspecified) returned AI-2 QS mod 18.5, ALR H2O2 inh -5.1, Mot1-301 SUMO 2.8 and HIF activator 0.4.
For COc1cc(/C=N/NC(=O)c2ccc3c(c2)OCCO3)cc(Cl)c1O the results were AI-2 QS mod 24.1, ALR H2O2 inh 94.2*, Mot1-301 SUMO 61.4 and HIF activator 0.6.
COc1cc(/C=N/Nc2nc3ccccc3[nH]2)ccc1O was read as AI-2 QS mod 17.0, ALR H2O2 inh 99.8*, Mot1-301 SUMO -6.5 and HIF activator 5.9.
Screening O=C(CN(C(=O)c1csnn1)c1ccc2c(c1)OCCO2)NCc1ccccc1 returned AI-2 QS mod 2.9, ALR H2O2 inh 51.8, Mot1-301 SUMO -15.3 and HIF activator 0.4.
`CCOC(=O)N1CCC(NC(=O)c2cc(S(=O)(=O)N3CCC4(CC3)OCCO4)ccc2F)CC1` gave AI-2 QS mod 12.1, ALR H2O2 inh 99.5*, Mot1-301 SUMO 2.0 and HIF activator -0.2.
`CC1CCN(C(=O)c2nc[nH]c2C(=O)N2CCC(C)CC2)CC1` gave ALR H2O2 inh 12.1 and Mot1-301 SUMO -1.0.
Cc1ccc(CN2CCN(/N=C/c3ccc(C(=O)O)cc3)CC2)cc1 was read as AI-2 QS mod 31.8, ALR H2O2 inh 0.9, Mot1-301 SUMO -8.1 and HIF activator -0.7.
For COc1ccc(-c2csc(N3CCN(S(=O)(=O)c4ccc5c(c4)NC(=O)CO5)CC3)n2)cc1 the results were AI-2 QS mod 8.7, ALR H2O2 inh 0.0, Mot1-301 SUMO 3.4 and HIF activator 0.1.
CCCCN=C1NC(=O)C(CC(=O)Nc2ccc(Cl)cc2)S1 (stereo unspecified) was read as AI-2 QS mod 7.3, Mot1-301 SUMO 306.0* and HIF activator 0.7.
COCCN(C(=O)CSc1nc2ccccc2o1)c1c(N)n(Cc2ccccc2)c(=O)[nH]c1=O was read as ALR H2O2 inh -3.6 and Mot1-301 SUMO -9.1.
For CN(C(=O)COC(=O)c1cncc(Br)c1)C1CCCCC1 the results were ALR H2O2 inh -1.1 and Mot1-301 SUMO 7.9.
For Cn1c(N)c(C(=O)CSc2nc(C3CC3)n(-c3ccccc3)n2)c(=O)n(C)c1=O the results were ALR H2O2 inh -5.0 and Mot1-301 SUMO -4.3.
C=CCNC(=O)c1ccc(CSc2nc3ccccc3s2)cc1 was read as AI-2 QS mod 42.4, ALR H2O2 inh 98.8*, Mot1-301 SUMO 130.9 and HIF activator 2.3.
Screening CC(=O)Nc1cccc(N2C(=O)CCC2=O)c1 returned AI-2 QS mod 17.2, ALR H2O2 inh -12.1, Mot1-301 SUMO 5.2 and HIF activator 0.1.
`COc1ccc(-c2nc(CSCC(=O)NCCCN3CCCC3=O)c(C)o2)cc1` gave AI-2 QS mod 2.4, ALR H2O2 inh 96.5*, Mot1-301 SUMO 11.5 and HIF activator 0.0.
`O=C(N/N=C/c1cc([N+](=O)[O-])ccc1O)c1cc(-c2ccccc2)nc2ccccc12` gave AI-2 QS mod 15.8, ALR H2O2 inh -3.0, Mot1-301 SUMO 329.2 and HIF activator 19.8*.
O=C(NCc1c(Cl)cccc1Oc1ccccc1)c1ccccc1 was read as AI-2 QS mod 9.7, Mot1-301 SUMO -16.9 and HIF activator -0.3.
For C/C(=N\N(Cc1ccccc1)c1ccccc1)c1cccnc1 the results were AI-2 QS mod 7.0, ALR H2O2 inh 98.5* and HIF activator -0.4.
For CN(C)S(=O)(=O)c1cccc(-c2cn3ccccc3n2)c1 the results were AI-2 QS mod 23.3, ALR H2O2 inh 99.3*, Mot1-301 SUMO -6.5 and HIF activator 0.2.
`CCOCCCNC(=O)c1ccc(-n2c(=S)[nH]c3ccccc3c2=O)cc1` gave AI-2 QS mod 25.3, ALR H2O2 inh 84.3*, Mot1-301 SUMO inactive and HIF activator -0.9.
Screening COC(=O)C1=C(C)Nc2nnnn2C1c1ccccc1Cl (stereo unspecified) returned AI-2 QS mod 14.9, ALR H2O2 inh 9.4, Mot1-301 SUMO 338.9* and HIF activator 0.1.
